This note sets out measurements from PubChem BioAssay (NCI).

The panel holds about 83,000 compounds, 20% with a hit somewhere; the sample as a whole holds those more often.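 Growth was measured after 48 h exposure to one concentration of compound in 96-well plates. Values under 10 count as active.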 Values without a mark were called inactive. The source made the active and inactive calls.

This experiment deals with OVCAR-3 ovarian. Nature of the experiment: NCI-60 one-dose screen, 48 h (100 = growth as untreated, 0 = no growth, -100 = all killed). Conditions: 10 µM unless noted. The protocol:
Growth inhibition of the OVCAR-3 human tumor cell line is measured as a screen for anti-cancer activity. Cells are grown in 96 well plates and exposed to the test compound for 48 hours. Compounds are tested at a single concentration, which is 10^-5 M for most compounds. The reported endpoint is percent growth (GI% or GIPRCNT), where numbers from 0 - 100% represent growth inhibition, and numbers from -100% - 0 represent cell death. For example, a value of 40 represents 60% growth inhibition. A value of 0 means no net growth occurred over the course of the experiment. A value of -40 indicates 40% of cells at the beginning of the experiment died by the end of the experiment. A value of -100 means all cells are dead at the end of the experiment.
NCI-60 Human Tumor Cell Lines Screen was performed using the standard one-dose NCI protocol, which is described in more detail at https://dtp.cancer.gov/discovery_development/nci-60/default.htm.
Compounds with GIPRCNT values below 10 were considered active. Activity score was based on GIPRCNT using the following formula: […]
Score is 0 for GIPRCNT values of 100 or above, 50 for GIPRCNT values of 0, and 100 for GIPRCNT values of -100.
In the case of `CCC(=O)NC(O)C(Cl)(Cl)C(C)Cl` (stereo not given), the growth is 105%. `Nc1nc(N)c2cc(CNc3ccc(Cl)c(Cl)c3)ccc2n1`: the growth was 12.1%.

`CC1=NN(c2cccc(S(N)(=O)=O)c2)C(=O)C1`: the growth was 96.3%. As for `O=C(O)C1[S][Sb]([CH](C(=O)O)[CH](C(=O)O)[Sb]2[S]C(C(=O)O)C(C(=O)O)[S]2)[S]C1C(=O)O` (stereo not given), the growth was 95.7%. With `COc1ccc(/C(=C\c2ccc3c(c2)OCO3)C(=O)Nc2nc3ccc(F)cc3s2)cc1OC`, the growth was 90.7%. Take `CN1CCN(Cc2ccc(NC(=O)c3cncc(C#Cc4cnc5cccnn45)c3)cc2C(F)(F)F)CC1`: the growth is 1.49% (active). The same measure for `Cc1c(O)c(=O)n(-c2ccccc2)n1C`: 108%. For the compound `COc1ccc(Nc2ncnc3c2sc2nc(C)cc(C)c23)cc1`, the growth is 113%. The result for `CCOCC(O)(c1ccc(Cl)cc1)c1ccc(Cl)cc1` reads 112%; that for `COc1cc(/C=C/C(=O)c2c(C)nc3ccccc3c2C)ccc1OCCCOc1cc2c(cc1OC)C(=O)N1CCC[C@H]1C=N2`, -86.9% (active). The same measure for `CC1CN(CCCOC(=O)Nc2ccc(Cl)cc2)CCN1C(C)(C)C` (stereo not given): 104%; for `Oc1ccc(Cl)cc1-c1cc(-c2ccccc2Cl)[nH]n1`: 21.2%; for `CC[C@H](Nc1nc(N)nc(C2CC2)c1C#N)c1nc2cccc(NCc3ccc(C(=O)NO)cc3)c2c(=O)n1-c1ccccc1`: 9.13% (active). For the compound `N=C(N)c1ccc(-c2ccc(-c3cc(Cl)cc(Cl)c3)o2)nc1`, the growth is -95.2% (active). As to `COc1ccc(C(=O)c2c(N)nc3n2CCCC3)cc1OC`, the growth is 109%. In the case of `CCCCN(CCCC)CCC(=O)c1ccc(OC)c2ccccc12`, the growth is 83%. As for `O=C(c1ccc(C(F)(F)F)c(Cl)c1)N(Cc1ccc(Cl)cc1)c1ccc(-c2cc(C(F)(F)F)[nH]n2)c(O)c1`, the growth was 6.9% (active). With `COc1cc(NC(C)CCCN)c2ncccc2c1Oc1ccc(Cl)cc1` (stereo not given), the growth is 60%.

For the compound `O=C(C(=O)c1cccnc1)c1cccnc1`, the growth is 87.7%.

On to `NCCCOc1cc2ccccc2cc1C(=O)NCCCOc1cc2ccccc2cc1C(=O)Nc1ccc(Cl)cc1O`, for which the growth is -31.2% (active). Consider `O=c1c2sc3ncc(Cl)cc3c2nnn1-c1cccc(Cl)c1`, for which the growth was 24.7%. Turning to `COC(=O)/C=C/c1cc(OC(C)=O)c2c(c1)[C@@H](C(=O)OC)[C@H](c1ccc(OC(C)=O)c(OC(C)=O)c1)O2`, the growth is -21.9% (active). On to `COc1ccc(/C(=C\c2cc(OC)c(OC)c(OC)c2)C(=O)N2CCCNCC2)cc1`, for which the growth is 116%. As for `Cc1c(C)c(C)c([N+](=O)[O-])c([N+](=O)[O-])c1C`, the growth is 98.5%. For `CCCOC(=O)C1c2cc3c(cc2CC(C)C1C(=O)OCCC)OCO3` (stereo not given), the growth is 110%. The result for `O=C1Nc2ccccc2/C1=C/c1c[nH]c2ccccc12` reads 93.5%. Take `COc1ccc(-c2cn(-c3cccc(C(=O)/C=C/c4ccc(O)c(OC)c4)c3)c(=O)[nH]2)cc1`: the growth was -1.7% (active). In the case of `COc1ccc2cc(-c3nc(C)c(C(C)=O)c(-c4ccc(C)cc4)n3)ccc2c1`, the growth is 94.3%. Consider `COc1ccc(/C=C/C(=O)c2ccc(NC(=O)CSc3nnc(-c4ccc(Cl)cc4)n3-c3ccccc3)cc2)cc1`, for which the growth was 102%. Consider `Cc1ccccc1N1C(c2ccccc2)=NNC12C=CC(=O)c1c(O)cccc12` (stereo not given), for which the growth was 60.5%. Take `NC(=S)N/N=C(/c1cccs1)C1CC1`: the growth is 51.5%.

`CCc1ccc(Nc2ncnc3c2cnn3-c2cccc(Br)c2)cc1`: the growth is 103%. The same measure for `CCCN(CCC)CC(O)COc1ccccc1C(=O)Nc1ccccc1` (stereo not given): 50.3%; for `CCc1ccc(-c2ccc(NC3CCCCCC3)nn2)cc1S(N)(=O)=O`: 117%; for `Cc1cc(C)c2c(n1)sc1c(Nc3ccc(O)cc3)ncnc12`: 55.3%. Turning to `COc1cc2nccc(Oc3ccc(NC(=O)C4(C(=O)Nc5c(F)cc(F)cc5F)CC4)cc3)c2cc1Oc1ccc(N)cn1`, the growth is 75.3%. In the case of `COc1ccc(Sc2[nH]c(C=O)c3ccccc23)cc1`, the growth is 65.7%.

With `CC(C)(C)CC(C)(C)NCc1cc(C(C)(C)C)cc(CNC(C)(C)CC(C)(C)C)c1O`, the growth is 79.2%. For the compound `CCOC(=O)c1ccc(NCCC(=O)O)cc1`, the growth is 138%. For `N#Cc1nc(-c2ccc(Cl)cc2)cc(-c2ccc(Nc3nc(N4CCCCC4)nc(N4CCCCC4)n3)cc2)c1N`, the growth is 105%.
